Potency data for 63 compounds are collected here from PubChem BioAssay AID686979 (National Center for Advancing Translational Sciences (NCATS), 2013).

Structures are written as SMILES. About 50,000 (12%) of roughly 420,000 compounds were called active. Roughly 26% stayed inconclusive and do not appear here. Calls follow the shape of the dose curve; as a rule, active = well fitted inhibition curve with a large enough effect; inconclusive = small, poorly fitted or top-dose-only effect; inactive = flat fitted curve, though single readings scatter. Shown is part of a subset that was picked to be rich in actives. Where a call stands in place of a potency, no number is given.
Potency is read from the fitted curve at half-maximal effect.

This assay can be described thus: qHTS for Inhibitors of human tyrosyl-DNA phosphodiesterase 1 (TDP1): qHTS in cells in presence of CPT. Also: nearly all actives have a fitted effect of over 55% in size. The note with it: chicken DT40 Tdp1-/-;hTDP1 cells + 20 nM CPT, ATP luminescence, 48 h; series mostly up to 46.2 µM. A digest of the protocol: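 Cell growth measured by CellTiter-Glo luminescence after a minimum 48 h, 37 C compound exposure with 20 nM CPT in Tdp1-knockout DT40 cells stably expressing hTDP1, seeded 400/well; qHTS titration format.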
As for `CCCNC(=O)C1(C)CCCN(Cc2c(C)nn(-c3ccccc3)c2C)C1` (stereo not drawn), the Potency entry was “inactive”.

As for `CCCCn1nc(C(=O)OCC(=O)Nc2sccc2C(N)=O)c2ccccc2c1=O`, the Potency entry is “inactive”.

Turning to `C=CCn1c(CNS(=O)(=O)c2ccc(Br)cc2)nnc1SC`, the Potency result was “inactive”.

For `OCCc1ccc(NCCc2ccco2)cc1`, the Potency entry is “inactive”.

In the case of `CCN(CC)CCN1C(=O)C(=O)/C(=C(/O)c2ccc(OC)c(OC)c2)C1c1ccccn1` (stereo not drawn), the Potency result was “inactive”.

For `COc1ccccc1CC(=O)NCCc1c[nH]c2ccccc12`, the Potency entry was “inactive”.

On to `COc1ccc(-c2c(C#Cc3ccccc3)c3ccccc3n2C)cc1`, for which the Potency entry was “inactive”.

As for `COc1ccc(NC(=O)CNc2cc(S(=O)(=O)N3CCOCC3)ccc2N2CCOCC2)c(OC)c1`, the Potency entry is “inactive”.

For `Cn1c(Nc2ccccc2)cc(=O)n(C)c1=O`, the Potency result was “inactive”.

Consider `Cc1ccccc1C(=O)Nc1ccc(N2CCCCCC2)cc1`, for which the Potency is 14.6 µM (active).

Turning to `Cc1cn(C2CC(O)C(CO)O2)c(=O)n(CCCc2ccccc2)c1=O` (stereo not drawn), the Potency entry is “inactive”.

As for `CCN(C(=O)CSc1nnc(-c2ccc(OC(F)F)cc2)n1N)C1CCS(=O)(=O)C1` (stereo not drawn), the Potency entry is “inactive”.

With `O=C(COC(=O)c1ccccc1NC(=O)c1ccco1)Nc1ccc2c(c1)OC(F)(F)O2`, the Potency entry is “inactive”.

Take `C=CCNC(=O)CC12CC3CC(C1)CC(CC(=O)NCC=C)(C3)C2`: the Potency entry is “inactive”.

With `Cc1ccc(C(=O)OCC(=O)Nc2ccc(Cl)cn2)cc1S(=O)(=O)N1CCOCC1`, the Potency entry is “inactive”.

Turning to `CC1(C)Cc2ccccc2-c2[nH]c(=S)[nH]c(=O)c21`, the Potency result is “inactive”.

On to `N#Cc1ccc(-c2cccs2)nc1SCc1ccc(Br)cc1`, for which the Potency entry was “inactive”.

For the compound `CCOCCOC(=O)C1=C(C)NC(=O)NC1c1ccc2c(c1)OCO2` (stereo not drawn), the Potency result was “inactive”.

Turning to `COc1ccccc1OCCC(=O)OCC(=O)NCc1ccccc1`, the Potency entry was “inactive”.

`COc1ccnc2c1c(=O)n(Cc1cccc(F)c1)c(=O)n2C`: the Potency result was “inactive”.

As to `COc1ccccc1C(=O)Nc1ccnn1C1CCN(Cc2cnn(C)c2)CC1`, the Potency result was “inactive”.

With `Cc1n[nH]c(=O)c2c(NC(=O)COC(=O)c3ncc(Cl)c(Cl)c3Cl)oc(C)c12`, the Potency result was “inactive”.

With `CCCc1cc(=O)[nH]c(SCC(=O)N2CCN(S(=O)(=O)c3ccc(C)cc3C)CC2)n1`, the Potency entry is “inactive”.

Consider `CCN1CC(CN(C)Cc2nc(-c3ccc(Cl)cc3)no2)CC1=O` (stereo not drawn), for which the Potency was 16.4 µM (active).

Consider `Cc1ccc(C)c(S(=O)(=O)N2CCCOC2CNC(=O)C(=O)NC2CCCCC2)c1` (stereo not drawn), for which the Potency result was “inactive”.

For the compound `COc1cccc(CNC(=O)CCC(=O)N2CC3CCCN3c3ccccc32)c1` (stereo not drawn), the Potency was 14.6 µM (active).

`O=C(Nc1cccc(F)c1)N1CC2(CCN(C(=O)c3cnccn3)CC2)C1`: the Potency entry was “inactive”.

As for `COc1ccc(-n2c(SC)nc(O)cc2=O)cc1`, the Potency result was “inactive”.

On to `NC(=O)C1CCN(C(=O)/C(=C/c2ccco2)NC(=O)c2ccccc2)CC1`, for which the Potency result is “inactive”.

In the case of `COc1ccc(S(=O)(=O)N2CCOC23CCN(S(=O)(=O)c2ccc([N+](=O)[O-])cc2)CC3)cc1`, the Potency was 11.6 µM (active).

With `CCn1c(SCC(=O)NC2CC2)nnc1-c1ccncc1`, the Potency entry is “inactive”.

With `CCn1c(Cc2cccs2)nnc1SCC(=O)c1ccc(C)cc1`, the Potency is 11.2 µM (active).

As for `Clc1ccc(-c2nnc(-c3ccccc3)nc2N2CCSCC2)cc1`, the Potency was 16.4 µM (active).

Turning to `CCOc1ccc(C(=O)Nc2ccc(CN3CCOCC3)cc2)cc1Cl`, the Potency result is “inactive”.

In the case of `O=C(NCc1cccnc1)c1cccnc1Sc1ccc(Cl)cc1`, the Potency result was “inactive”.

For the compound `Cn1c(=O)oc2cc(S(=O)(=O)CCC(=O)NCCc3ccc(Cl)cc3)ccc21`, the Potency entry was “inactive”.

With `Cc1ccccc1NCC(=O)N/N=C\c1ccc([N+](=O)[O-])s1`, the Potency was 8.2 µM (active).

As for `Cc1c(NC(=O)c2cc(=O)c3ccccc3o2)c(=O)n(-c2ccccc2)n1C`, the Potency entry is “inactive”.

For the compound `CCOC(=O)C1CCCN(S(=O)(=O)c2ccc(-n3cnnn3)c(C)c2)C1` (stereo not drawn), the Potency result is “inactive”.

As to `CCCCCn1c(=O)[nH]c2cc(C(=O)NCCCN3CCCCC3C)ccc2c1=O` (stereo not drawn), the Potency entry was “inactive”.

`O=C(NCc1nnc(SCC(=O)N2CCC(Cc3ccccc3)CC2)o1)c1ccco1`: the Potency entry was “inactive”.

On to `CCCN(CCC)S(=O)(=O)c1ccc(C(=O)NNC(=O)c2cc(OC)c(OC)c(OC)c2)cc1`, for which the Potency entry was “inactive”.

In the case of `Nc1nc(/C(=C/CC(=O)O)C(=O)N[C@@H]2C(=O)N3C(C(=O)O)=CCS[C@H]23)cs1`, the Potency result is “inactive”.

In the case of `CN(Cc1ccccc1)C(=O)CCS(=O)(=O)c1cc(Br)cc2c1N(C(=O)C1CC1)CC2`, the Potency is 13 µM (active).

On to `Cc1cc(C(=O)Nc2ccccc2N2CCOCC2)c2ccccc2n1`, for which the Potency entry was “inactive”.

Regarding `COC(=O)c1sc(C(F)(F)F)c(-c2ccccc2)c1S(=O)(=O)N(C)C`, the Potency result is “inactive”.

Turning to `Cn1c(SCC(=O)N2CCCC2)nnc1-c1cccs1`, the Potency result is “inactive”.

Take `COc1ccc(-n2ccn(CC(=O)Nc3ccc(C)c(C)c3)c(=O)c2=O)cc1OC`: the Potency entry was “inactive”.

Turning to `Cc1cc2ccccc2n1CCNC(=O)c1ccc(F)cc1`, the Potency is 14.6 µM (active).

On to `CCCC(=O)N(CCN1CCOCC1)c1nc2ccc(OCC)cc2s1`, for which the Potency entry was “inactive”.

As to `CC(C)CN(C(=O)CN1CCN(S(=O)(=O)c2ccccc2)CC1)c1c(N)n(CC(C)C)c(=O)[nH]c1=O`, the Potency entry was “inactive”.

In the case of `Cc1cccc2cc(CN(Cc3nnnn3Cc3ccccc3)C3CCCC3)c(=O)[nH]c12`, the Potency is 20.6 µM (active).

Regarding `CC1CCN(C(=O)CCNC(=O)c2ccccc2)CC1`, the Potency result was “inactive”.

As for `O=C(NCc1ccccc1)c1ccc2c(c1)nc1n2CCCCC1`, the Potency result is “inactive”.

Consider `O=C(COC(=O)c1ccncc1)c1ccccc1`, for which the Potency entry is “inactive”.

Turning to `CCOC(=O)c1cnc(COc2ccccc2Cl)[nH]c1=O`, the Potency result is “inactive”.

Consider `CC(OC(=O)c1cccc(S(=O)(=O)N2CCOCC2)c1)C(=O)NCC1CCCCC1` (stereo not drawn), for which the Potency entry was “inactive”.

Consider `C=CCOc1ccc(/C=C/C(=O)OC(C)C(=O)Nc2ccc(NC(C)=O)cc2)cc1` (stereo not drawn), for which the Potency entry is “inactive”.

On to `CN(CC#CCC(c1ccccc1)c1ccccc1)C(C)(C)C`, for which the Potency is 12.6 µM (active).

Take `COc1ccc(NS(=O)(=O)c2cc3c(cc2C)N(C(C)=O)CCO3)cc1`: the Potency entry is “inactive”.

Turning to `COc1cc(F)c(C2=CC(=O)CC(C)(C)C2)cc1F`, the Potency entry was “inactive”.

Take `Cc1cccc(NC(=S)N2CCCC(c3nc4ccccc4[nH]3)C2)c1` (stereo not drawn): the Potency result is “inactive”.

Turning to `CC(=O)Nc1ccc(NC(=O)CSc2ncnc3c2cnn3Cc2ccccc2)cc1`, the Potency result was “inactive”.
